PI4K2A inh: qHTS for small molecular inhibitors of PI4K2A; activity change, negative = inhibition, % at 76.9 µM; actives 0.13% (n = 420,000); AID 1346378, 2018; purified PI4K2A, ADP-Glo luminescence, 1 h; hits give low values; in the data active = activity change below about -50%; inconclusive = mostly about -30% to -49%
Target sequence (Q9BTU6 whole entry, looked up): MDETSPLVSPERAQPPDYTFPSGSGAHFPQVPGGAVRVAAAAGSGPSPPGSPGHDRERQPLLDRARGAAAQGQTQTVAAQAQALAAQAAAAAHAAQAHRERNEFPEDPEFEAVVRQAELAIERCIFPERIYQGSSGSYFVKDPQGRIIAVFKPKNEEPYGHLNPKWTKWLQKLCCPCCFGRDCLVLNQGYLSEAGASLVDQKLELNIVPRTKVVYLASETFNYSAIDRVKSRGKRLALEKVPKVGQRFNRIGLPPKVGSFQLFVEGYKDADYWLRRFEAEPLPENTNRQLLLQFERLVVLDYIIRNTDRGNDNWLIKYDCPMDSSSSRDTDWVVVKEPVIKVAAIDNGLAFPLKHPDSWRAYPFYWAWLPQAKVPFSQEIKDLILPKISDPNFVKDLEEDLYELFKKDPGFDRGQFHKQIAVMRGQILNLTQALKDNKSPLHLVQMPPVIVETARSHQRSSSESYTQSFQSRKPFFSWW
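PI4K2A activity was measured by ADP-Glo luminescence: enzyme (4 ug/mL stock) and phosphatidylinositol (1.2 mM stock) in Tris pH 7.5/MgCl2/EGTA/Triton X-100 buffer were reacted with ATP (300 microM stock) for one hour at ambient temperature.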
GALK inh: qHTS Assay for Inhibitors of Human Galactokinase (GALK); Purified GALK, Kinase-Glo residual ATP luminescence; AID 1868, 2009; actives 0.007% (n = 270,000); Potency, µM (titrated, usually from 57.5 µM), most hits filed as inhibitors
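Kinase-Glo Plus luminescence measured ATP left after a 1 h room-temperature reaction. The reaction used 5 nM GALK, 100 uM galactose and 35 uM ATP at pH 8.0 (20 mM HEPES, 5 mM MgCl2, 60 mM NaCl, 1 mM DTT, 0.01% BSA).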
TrxR1 inh: qHTS Assay for Inhibitors of Mammalian Selenoprotein Thioredoxin Reductase 1 (TrxR1): qHTS | recombinant rTrxR1, NADPH fluorescence consumption, selenite substrate | Potency, µM (top dose mostly 114 µM), actives largely listed as inhibitors | actives 1% (n = 390,000) | AID 588453, 2011; note: nearly all actives have a fitted effect of over 65% in size
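Rat TrxR1 (90 nM in the dispensed reagent) was pre-reduced with 400 uM NADPH for 5 min at room temperature, then incubated with compound for 15 min. After 400 uM selenite was added, NADPH fluorescence (Ex 340/Em 450 nm) was followed for 8 min.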
Giardia kill: Small Molecules that selectively kill Giardia lamblia: qHTS. Giardia lamblia trophozoite viability. actives 0.15% (n = 340,000). activity change, % at 7.66 µM, hits read low; in the data active = activity change below about -80%; inconclusive = between about -30% and that limit;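 note: parasites exposed to compound for two days anaerobically before the ATP read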
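Luminescent ATP signal served as the viability read-out, measured 15-30 min after adding ATP detection reagent to trophozoites that had been incubated with compounds for 48 hrs at 37 deg C anaerobically at 100 cells/well.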
TrxR1 substrate: qHTS Assay for Substrates of Mammalian Selenoprotein Thioredoxin Reductase 1 (TrxR1): qHTS. Potency, µM (highest dose often 114 µM). actives 0.01% (n = 390,000). purified TrxR1 substrate turnover, NADPH consumption readout. Thioredoxin reductase 1, cytoplasmic (Rattus norvegicus), O89049; note: nearly all actives have a fitted effect of over 50% in size
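Rat TrxR1, dispensed at 90 nM, was prereduced with 400 uM NADPH (final) for 5 min at ~22 deg C, then incubated with compound 15 min before 400 uM selenite. A first-read NADPH fluorescence drop versus no-compound background flagged substrates.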
FBPA coupling cs: qHTS Assay for Inhibitors of Fructose-1,6-bisphosphate Aldolase from Giardia Lamblia: Coupling assay counterscreen; actives 0.67% (n = 290,000); coupling enzyme system counterscreen, AmpLite Red fluorescence; AID 2472, 2010; activity change, negative = inhibition, % at 58.2 µM, hits read low; in the data active = activity change below about -30%
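Counterscreen lacking aldolase: glyceraldehyde-3-phosphate coupling-enzyme reagent preincubated 10 min at RT with compound (at 57.5 uM final), then substrate/coupling system with AmpLite Red added; fluorescence read at 525/598 nm after 20 min RT.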
Large screens that a line does not name were inactive. Hits are enriched below; roughly 1.5% of the tested compounds scored in any of these assays. Unless noted, calls come from the whole dose curve; as a rule, active = well fitted curve in the direction sought with a large enough effect; inconclusive = small, poorly fitted or top-dose-only effect, or another doubt; inactive = no such curve, though single readings can be large; an effect the other way counts as inactive or inconclusive.

CC(NC(=O)/C=C/c1ccco1)c1nc2ccccc2n1Cc1ccccc1F (centres undefined)	TrxR1 inh 50µM
COC(=O)c1ccc([C@H]2Nc3ccc(S(=O)(=O)Nc4ccc(F)cc4)cc3[C@H]3C=CC[C@H]32)cc1	TrxR1 inh 71µM (no result: GALK inh, Giardia kill, FBPA coupling cs)
COc1c(C)cccc1C(=O)Nc1ccc(N2CCOCC2)c(Cl)c1	FBPA coupling cs -35.0
C[C@H]1[C@@H](NC(=O)/C=C/c2ccccc2)CC[C@@]23CCCN2C(=O)CCC[C@@H]13	none (no result: GALK inh, TrxR1 inh, Giardia kill, TrxR1 substrate, FBPA coupling cs)
Cc1ccc(N2C(=O)[C@@H]3[C@H](C2=O)C2CCCN2[C@@H]3C(=O)c2ccccc2)cc1 (some centres undefined)	none
O=C1/C(=C\c2ccncc2)CCc2ccccc21	PI4K2A inh inconclusive (no result: GALK inh, FBPA coupling cs)
O=C(O)c1ccnc(C(=O)O)c1	FBPA coupling cs -72
C=CC(=O)Oc1ccc(N2Cc3ccccc3C2=O)cc1	TrxR1 inh 3.5µM (no result: GALK inh, FBPA coupling cs)
CC(C)CCNC(=O)c1cnn2c(C(F)(F)F)cc(-c3ccco3)nc12	TrxR1 inh 7.1µM
Cc1ccc(S(=O)(=O)N2CCN=C2SCc2ccccc2)cc1	FBPA coupling cs -35
O=c1c(-c2ccccc2)coc2cc(O)cc(O)c12	FBPA coupling cs -35 (no result: PI4K2A inh, GALK inh, TrxR1 inh, Giardia kill, TrxR1 substrate)
Cc1ccc(S(=O)(=O)NC2=C(N3CCN(Cc4ccccc4)CC3)C(=O)c3ccccc3C2=O)cc1	FBPA coupling cs -34
C#CC(C)(CC)OC(=O)c1ccccc1C(=O)O (centres undefined)	none (no result: GALK inh, TrxR1 inh, Giardia kill, TrxR1 substrate, FBPA coupling cs)
COc1ccccc1/C=C/C(=O)NNC(=O)c1cc(C)oc1C	none (no result: GALK inh, FBPA coupling cs)
Cc1cc(C)cc(NC2=C(N)C(=O)c3ccccc3C2=O)c1	PI4K2A inh -50 (no result: GALK inh)
CN1CCN(c2ccnc(N(C)CCCCCCN)n2)CC1	none (no result: PI4K2A inh, GALK inh, Giardia kill, FBPA coupling cs)
Fc1ccc([C@@H]2Nc3ccccc3[C@@H]3C=CC[C@@H]32)cc1	TrxR1 inh 28µM (no result: GALK inh, Giardia kill, FBPA coupling cs)
Cc1ccc(S(=O)(=O)NC2=C(N3CCN(c4ccccc4F)CC3)C(=O)c3ccccc3C2=O)cc1	none
CC(C)N(Cc1cn(Cc2ccccc2)nn1)S(=O)(=O)c1ccccc1Br	none (no result: GALK inh, TrxR1 inh, Giardia kill, TrxR1 substrate, FBPA coupling cs)
CSc1nnc(NC(=O)c2nc(S(=O)(=O)Cc3ccccc3)ncc2Cl)s1	TrxR1 inh 32µM (no result: FBPA coupling cs)
CC(C)(C)C(=O)NCC12C=CC(O1)C1C(=O)N(c3ccccc3)C(=O)C12 (centres undefined)	TrxR1 inh 17.8µM
O=S(=O)(c1ccccc1)N1CCN=C1SCc1ccccc1Cl	FBPA coupling cs -40
Cc1nc2ccccn2c1C(O)(c1ccccc1)c1ccccc1	none (no result: GALK inh, TrxR1 inh, Giardia kill, TrxR1 substrate, FBPA coupling cs)
CCN(C(=S)Nc1cc(S(=O)(=O)N2CCOCC2)ccc1Cl)c1cccc2ccccc12	FBPA coupling cs -93
CCCCC[C@H](O)/C=C/C=C\C=C\[C@@H](O)C/C=C\CCCC(=O)O	none (no result: PI4K2A inh, GALK inh, TrxR1 inh, Giardia kill, TrxR1 substrate)
CCc1cc(=O)oc2cc(C)c(CN3CCCC(C)C3)c(O)c12 (centres undefined)	PI4K2A inh -51, TrxR1 inh inconclusive
CCc1ccc(N=C2NC(=O)CC(C(=O)Nc3ccc(OC)cc3)S2)cc1 (centres undefined)	none (no result: GALK inh, Giardia kill, FBPA coupling cs)
O=C(O)/C(=C\c1ccco1)NC(=O)c1ccccc1	none
COc1ccc(N2Cc3ccccc3C2=O)cc1	PI4K2A inh inconclusive, Giardia kill inconclusive
O=C(N/N=C/C=C\c1ccco1)c1cccs1	TrxR1 inh inconclusive
NS(=O)(=O)c1nn2cc(-c3ccccc3)nc2s1	none (no result: PI4K2A inh, GALK inh, TrxR1 inh, Giardia kill, TrxR1 substrate)
